# Active and inactive are the calls of the source. The calls were made as follows: active = hit-call score of the fitted dose curve at least 0.9, where 1 is the maximum; inactive = score below 0.9.
# Assay: CCTE_Deisenroth_DEVTOX-GLR_Pluri_CellCount: Viability Assessment in CCTE's DevTox GLR-Pluri Assay Evaluation of Total Cell Counts, Deisenroth Lab (AID 2284430)
# Summary of the method: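 Cytotoxicity readout: fluorescent nuclei counts by high-content imaging, expressed as percent change relative to 0.2% DMSO. Human RUES2-GLR pluripotent line differentiated 48 h, dosed twice at 24-h intervals across 1 nM - 200 uM (10 points).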
smiles,measurement,value
CC1(C)[C@@H]2CC[C@@]1(C)C(=O)C2,outcome,inactive

# — PubChem BioAssay (EPA / NIEHS)
